Bioassay records: PubChem, National Center for Advancing Translational Sciences (NCATS)
Pf growth 48h: Primary qHTS for delayed death inhibitors of the malarial parasite plastid, 48 hour incubation; P. falciparum luciferase growth in erythrocytes, 48 h; Potency, µM (highest dose often 28.7 µM), inactives show top-dose activity change, negative = inhibition, actives largely listed as inhibitors; 310,000 tested, 5.9% active; AID 504832, 2011; also: % is scaled to controls: 0 for no effect and ±100 for the full control effect
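Luciferase-expressing parasites in RBCs, 2% Hct / 0.1% parasitemia final; RPMI 1640 + 0.5% Albumax; 37 C, 5% CO2, one generation; luminescence read-out, lower signal = inhibition.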
NS1 inh: qHTS Assay for Inhibitors of Influenza NS1 Protein Function. Potency, µM (series often up to 46.1 µM), without a hit: top-dose activity, positive = more growth. 270,000 tested, 0.4% active; calls by dose curve; also: actives are rising curves; nearly all actives have a fitted effect of over 50% in size
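In this qHTS, NS1 from influenza A is expressed in budding yeast, where it slows growth. Cells are switched from glucose to 2% galactose medium (pH 6.0, -URA), treated with compound, and growth recovery is read at OD600.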
HCV inh: qHTS Assay for Inhibitors of Hepatitis C Virus (HCV); Huh7.5.1 HCVcc-Cre infection, luciferase reporter, 44 h; Potency, µM (highest dose often 41.8 µM), for the others: at the highest dose activity change, negative = inhibition, usual class: inhibitors; 340,000 tested, 3.4% active; also: % is scaled to controls: 0 for no effect and ±100 for the full control effect
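Whole-lifecycle infectious HCVcc-Cre system; cells 1,000/well, compound then virus (~0.5 moi) added 4 h after plating, 44 h culture. Luciferase read 15 sec following 15 min substrate incubation, room temp.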
VACV Venus inh: qHTS for Stage-Specific Inhibitors of Vaccinia Orthopoxvirus: Venus Reporter Primary qHTS. Vaccinia virus Venus reporter expression, fluorescence. Potency, µM (series often up to 36.5 µM), inactives show at the highest dose activity change, negative = inhibition, usual class: inhibitors. 330,000 tested, 0.46% active; calls by dose curve; tested in A549 cells; also: % is scaled to controls: 0 for no effect and ±100 for the full control effect; nearly all actives have a fitted effect of over 30% in size
VACV mCherry inh: qHTS for Stage-Specific Inhibitors of Vaccinia Orthopoxvirus: mCherry Reporter Primary qHTS; Vaccinia virus mCherry reporter infection, fluorescence; Potency, µM (series often up to 36.5 µM), for the others: at the top dose activity change, negative = inhibition, hits mostly inhibitors; 310,000 tested, 0.63% active; calls by dose curve; tested in A549 cells; also: % is scaled to controls: 0 for no effect and ±100 for the full control effect; nearly all actives have a fitted effect of over 35% in size
Pf growth 96h: Primary qHTS for delayed death inhibitors of the malarial parasite plastid, 96 hour incubation. AID 504834, 2011. P. falciparum luciferase reporter growth, 96 h. Potency, µM (doses to about 28.7 µM), for the others: at the highest dose activity change, negative = inhibition, most hits filed as inhibitors. 320,000 tested, 6.9% active; also: % is scaled to controls: 0 for no effect and ±100 for the full control effect
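Cell-based qHTS: luciferase-tagged P. falciparum in erythrocytes (2% hematocrit, 0.05% parasitemia final) incubated with compounds for 96 hours, 37 C, 5% CO2; luciferase detection reagent then added and luminescence measured.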
Active calls of the source: *; [ ] = another dose, or the depositor's remark. An excerpt weighted towards active compounds, which were near 11% of everything screened. Unless noted, calls follow the shape of the dose curve; as a rule, active = well fitted inhibition curve with a large enough effect; inconclusive = small, poorly fitted or top-dose-only effect, or another doubt; inactive = no such curve, though single readings can be large or run the other way. Potency is read from the fitted curve at half-maximal effect.

`O=C1C(Cl)=C(NCCN2CCOCC2)C(=O)c2ccccc21` gave Pf growth 48h inconclusive, NS1 inh -3%, HCV inh inconclusive, VACV Venus inh -26%, VACV mCherry inh -36% and Pf growth 96h inconclusive.
Screening CC[n+]1c(/C=C/c2ccc(OC(C)=O)c(OC)c2)ccc2ccccc21 returned Pf growth 48h inconclusive, NS1 inh 4%, HCV inh -23% and Pf growth 96h inconclusive.
For CC(C)CC(N)c1csc(Nc2ncccn2)n1 (configuration not stated) the results were VACV Venus inh inconclusive and VACV mCherry inh 7.9µM*.
Screening CC[C@H]1OC(=O)C[C@@H](O)[C@H](C)[C@@H](O[C@@H]2O[C@H](C)[C@@H](O[C@H]3C[C@@](C)(O)[C@@H](O)[C@H](C)O3)[C@H](N(C)C)[C@H]2O)[C@@H](CC=O)C[C@@H](C)C(=O)/C=C/C(C)=C/[C@@H]1CO[C@@H]1O[C@H](C)[C@@H](O)[C@@H](OC)[C@H]1OC returned HCV inh -13%, VACV Venus inh -16% and VACV mCherry inh -6%.
CN(C(=O)CSc1ncnc2sc(-c3ccccc3)cc12)C1CCS(=O)(=O)C1 (configuration not stated) was read as Pf growth 48h 10%, NS1 inh 6%, HCV inh inconclusive and Pf growth 96h 11%.
`CN(Cc1nc2ccccc2n1C)S(=O)(=O)c1ccc(F)cc1` gave Pf growth 48h 23%, NS1 inh -5%, HCV inh 0%, VACV Venus inh inconclusive and Pf growth 96h 4.7µM*.
CN1C(=O)[C@@H](NC(=O)c2cc3ccccc3[nH]2)N=C(c2ccccc2)c2ccccc21 was read as Pf growth 48h 15µM* and Pf growth 96h 15µM*.
CCOc1ccccc1C(=O)NCCNC(=O)c1ccccc1OCC was read as HCV inh -27%, VACV Venus inh -6% and VACV mCherry inh inactive.
O=C(CN1C2CCCC1CC(NC(=O)c1ccccc1)C2)Nc1ccccc1C(F)(F)F (configuration not stated) was read as Pf growth 48h inconclusive, NS1 inh 1%, HCV inh inconclusive, VACV Venus inh -25%, VACV mCherry inh -1% and Pf growth 96h -2%.
Screening Cc1cccc(NC(=O)CSc2nc(NS(=O)(=O)c3ccccc3)cc(=O)[nH]2)c1 returned Pf growth 48h 0%, NS1 inh 8%, HCV inh -6% and Pf growth 96h 10µM*.
For COc1ccc(CCNC(=O)C/C(C)=N/NC(=O)c2ccc(Cl)cc2Cl)cc1OC the results were Pf growth 48h 0%, NS1 inh -3%, HCV inh 8% and Pf growth 96h 18%.
Screening CCCOc1ccc(C(=O)NNC(=S)NC(=O)CC)cc1 returned Pf growth 48h inconclusive, NS1 inh -169%, HCV inh inconclusive and Pf growth 96h 15µM*.
For O=C(NCc1ccco1)c1ccccc1NC(=O)C1CC(=O)N(c2ccc(Cl)cc2)C1 (configuration not stated) the results were Pf growth 48h -17%, NS1 inh -19%, HCV inh -20%, VACV Venus inh -12%, VACV mCherry inh inactive and Pf growth 96h 7.4µM*.
For COC(=O)/C(=C/c1ccccc1)NC(=O)c1ccco1 the results were Pf growth 48h -2%, NS1 inh 5%, HCV inh -3%, VACV Venus inh 2%, VACV mCherry inh -8% and Pf growth 96h -3%.
Screening COc1ccc(-c2cc(C(F)(F)F)nc(S(=O)(=O)CCC(=O)N3CCOCC3)n2)cc1 returned Pf growth 48h inconclusive, NS1 inh -10%, HCV inh -17% and VACV Venus inh -3%.
